Data taken from PubChem BioAssay AID1947 (The Scripps Research Institute Molecular Screening Center, 2009).
Out of some 300,000 compounds screened, about 990 (0.33%) were called active. What follows is part of a selection rich in actives, with near analogues and random picks from the rest. A number with no mark means an inactive call.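 How the source made its calls: active means inhibition above the screen mean inhibition plus 3 SD, computed separately per campaign (cut at about 18% in these data); inactive means the rest.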

Each compound was assayed on Fam108B (ABHD17B) serine hydrolase [Mus musculus] (assay: mouse Fam108B serine hydrolase inhibitors, primary screen, counter-screen for RBBP9 inhibitor project, biochemical, fluorescence polarization (AID 1947;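 further: inhibitors lower polarization as less probe binds the enzyme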)). Settings: recombinant Fam108B, FP-Rh probe fluorescence polarization; at 9.51 µM; active compounds read high.

For `O=[N+]([O-])c1cc(Cl)cc(/C=N/NC(=S)Nc2cc(S(=O)(=O)N3CCOCC3)ccc2Cl)c1O`, the inhibition was 49.6% (active).
In the case of `COC(=O)CSc1nccc(-c2cccs2)n1`, the inhibition is reported as 25.3% (active).
In the case of `COc1ccc(-c2csc(NC(=O)COC(=O)Cc3ccc(Cl)cc3Cl)n2)cc1`, the inhibition is reported as 25.7% (active).
With `COCCOC(=O)c1sc(=S)n(CCOC)c1N` the inhibition was 30.9% (active).
With `Cc1cc2nc3c(=O)n(Cc4ccccc4)c(=O)[nH]c3nc2cc1N` the inhibition was 20.1% (active).
With `CSc1c(SCc2ccccc2)cnn(Cc2ccccc2)c1=O` the inhibition was 52.1% (active).
For `COc1ccc2nc(Nc3nc4cc5c(cc4s3)OCCO5)sc2c1`, the inhibition was 33.1% (active).
With `O=C(NNc1c2ccccc2nc2ccccc12)c1cc2ccccc2cc1O` the inhibition was 71.8% (active).
For `O=C(CCn1c(SCC(=O)c2ccccc2)nc2ccccc2c1=O)NCc1ccc(F)cc1`, the inhibition was 27.5% (active).
`COc1ccccc1C1C(C#N)=C(N)Oc2c1c(-c1ccccc1)nn2-c1ccccc1` (centres undefined) was tested, and the inhibition was 24.5% (active).
For `C/C(=C\c1ccco1)C1Nc2cccc3cccc(c23)N1`, the inhibition was 18.5% (active).
For `COc1ccc(/C=C/C(=O)OCC(=O)Nc2cccc(Oc3ccccc3)c2)c(OC)c1`, the inhibition was 21.4% (active).
`Oc1c(Cl)cc(Cl)c(Cl)c1Cc1c(O)c(Cl)cc(Cl)c1Cl` was tested, and the inhibition was 48% (active).
For `COc1ccc(N2CC(C(=O)NCCN3C(=O)S/C(=C\c4cccnc4)C3=O)CC2=O)c(OC)c1` (centres undefined), the inhibition was 65.4% (active).
`O=C(NCc1ccccn1)c1ccc2nc(-c3ccco3)c(-c3ccco3)nc2c1` was tested, and the inhibition was 39.1% (active).
In the case of `COCCNC(=O)Nc1ccc2nc(-c3ccco3)c(-c3ccco3)nc2c1`, the inhibition is reported as 63.8% (active).

Compared with `O=C(N/N=C/c1cc(Cl)cc([N+](=O)[O-])c1O)C(O)(c1ccccc1)c1ccccc1`, `O=C(N/N=C/c1cccnc1)c1cc2ccccc2cc1O` is lower in inhibition: 7.58% for the first, 3.37% for the second.

First: O=C(CN1CCN(c2ccc(O)cc2)CC1)Nc1cc(S(=O)(=O)N2CCOCC2)ccc1Cl
Second: COc1ccc(N2CCN(S(=O)(=O)c3cc4c5c(c3)C(C)C(=O)N5CCC4)CC2)cc1 (centres undefined)
The inhibition of the first is lower: 1.19% for the first, 2.45% for the second.

Compared with `O=C(O)COc1ccc(-c2nccc(-c3cccs3)n2)cc1`, `COC(=O)c1cc(-c2cccs2)nc2ccccc12` is lower in inhibition: -4.89% for the first, -5.99% for the second.

Compared with `Cc1ccc([C@@H]2CC=C(C(=O)O)[C@H](c3cccc(Cl)c3)N2S(=O)(=O)c2ccc(C)cc2)cc1`, `COC(=O)CN1C(=O)[C@H]2[C@@H](C3CC3)N3C(=O)CN(Cc4ccc(-c5ccccc5)cc4)C(=O)[C@@]3(Cc3ccccc3)[C@H]2C1=O` is higher in inhibition: -3.66% for the first, 0.43% for the second.

Going from `COc1ccc(-c2csc(NC(=O)COC(=O)c3ccc(Br)o3)n2)cc1` to `COc1ccc(CNC(=O)CN(C(=O)c2csnn2)c2cnc3ccccc3c2)cc1`, the inhibition rises from -1.38% to 2.77%.

First: CC(C)(C)NC(=O)NC(=O)COC(=O)Cc1ccc(Cl)cc1Cl
Second: CCC(=O)c1ccc(OCC(=O)OCC(=O)NC2CCCCCC2)cc1
The inhibition of the first is lower: -3.17% for the first, 2.33% for the second.

Going from `CC(C)(C)c1ccc(/C=C2\SC(=O)N=C2N)cc1` to `CC(C)(C)OC(=O)NNc1c2ccccc2nc2ccccc12`, the inhibition rises from -2.33% to 10.9%.

Going from `CCOC(=O)c1c(N)sc(C(C)=O)c1C` to `CCOC(=O)N1CCC(O)(c2cc(C)c(C)cc2C)CC1`, the inhibition falls from 2.44% to 1.15%.

First: COC(=O)c1sc(=S)n(-c2ccc(Cl)cc2)c1C
Second: COc1ccc2nc(NC(=O)c3ccc(Br)s3)sc2c1
The inhibition of the first is higher: 0.66% for the first, -2.97% for the second.

First: Cc1cc(-c2csc(N)n2)c(C)n1Cc1ccccc1
Second: Cc1nn(Cc2ccccc2)c2c1C(c1ccccc1)C(C#N)=C(N)O2 (centres undefined)
The inhibition of the first is lower: 1% for the first, 4.14% for the second.

Going from `CC(=O)c1ccc(-c2ccc(Cn3c(C)nc4cc(N)c(C)nc43)cc2)cc1` to `COc1ccc(C(=O)Nc2c(N)nc(SCC(=O)Nc3ccc(C(C)=O)cc3)[nH]c2=O)cc1`, the inhibition rises from -2.95% to 2.83%.

Compared with `C=C1C2C[C@H](O)C(C)(C)[C@@]2(O)[C@H](O)C[C@]23C[C@@](C)(O)[C@H](CC[C@H]12)[C@H]3O` (some centres undefined), `CC[C@H]1OC(=O)[C@H](C)[C@@H](O[C@H]2C[C@@](C)(OC)[C@@H](O)[C@H](C)O2)[C@H](C)[C@@H](O[C@@H]2O[C@H](C)C[C@H](N(C)C)[C@H]2O)[C@](C)(O)C[C@@H](C)[C@@H]2N[C@@H](COCCOC)O[C@H]([C@H]2C)[C@]1(C)O` is higher in inhibition: -4.05% for the first, -4.04% for the second.

Going from `CCN(CC(=O)Nc1ccc2c(c1)OCO2)S(=O)(=O)c1ccccc1` to `COc1ccc(OC)c(/C=C/C(=O)OCC(=O)Nc2ccc3c(c2)OCCO3)c1`, the inhibition falls from 3.09% to -4.2%.

Going from `CCn1c(SCc2ccccc2)nc2c(c1=O)SCC2` to `O=C(CSc1nnc(C2CC2)n1Cc1ccccc1)Nc1cccnc1Cl`, the inhibition falls from 5.08% to 1.49%.

First: CC(=O)Nc1ccc(NC(=O)CSc2ncnc3c2cnn3Cc2ccccc2)cc1
Second: O=C(Cn1cc(/C=N/NC(=O)c2cccc(C(F)(F)F)c2)c2ccccc21)Nc1ccc(F)cc1
The inhibition of the first is lower: 1.73% for the first, 4.38% for the second.

Going from `Cc1noc(C)c1S(=O)(=O)N(C)Cc1ccccc1` to `Cc1cc(C)cc(C(=O)N(CCc2ccccc2)C2=CC3CCC(C2)N3C)c1` (centres undefined), the inhibition rises from -2.49% to -0.23%.

Compared with `COCC(C)NC(=O)CSc1nc2nn(-c3ccccc3)c(=O)c-2c2n1CCCCC2` (centres undefined), `N=C1C(=O)OCC1c1ccccc1NC(=O)CN1CCCCC1` (centres undefined) is lower in inhibition: 0.63% for the first, -3.29% for the second.

Going from `O=C(Cn1ncc2c3ccccc3n(Cc3ccccc3)c2c1=O)NCCCN1CCOCC1` to `O=C(CCCn1c(SCC(=O)c2ccccc2)nc2ccccc2c1=O)NCC1CCCO1` (centres undefined), the inhibition rises from -3.84% to -0.5%.

Going from `CC(C)Nc1ccc(-n2nc3ccccc3[n+]2[O-])cc1` to `Cc1nn(-c2ccccc2)c2c1C(c1ccc(F)cc1)C(C#N)=C(N)O2` (centres undefined), the inhibition rises from 1.5% to 4.31%.

Compared with `COc1ccc2nc(NC(=O)NC3CCCCC3)sc2c1`, `COc1ccc2oc(=O)c(C(=O)NCc3ccccn3)cc2c1` is lower in inhibition: 4.3% for the first, 1.13% for the second.

Compared with `CC1C(=O)C(C)C(c2ccc(O)cc2)NC1c1ccc(O)cc1` (centres undefined), `COc1ccc(OCc2nnc3n2N=C(c2ccccc2)C(CC(=O)O)S3)cc1` (centres undefined) is higher in inhibition: -5.96% for the first, -0.94% for the second.

Going from `COc1ccc2oc(C(=O)N(CC(C)C)C3CCS(=O)(=O)C3)c(C)c2c1` (centres undefined) to `CC(C)c1ccc2oc(=O)cc(CN3CCN(Cc4ccccc4)CC3)c2c1`, the inhibition falls from 3.82% to 0.92%.

Compared with `O=C(CCCn1c(SCC(=O)c2ccc(F)cc2)nc2ccccc2c1=O)NCc1ccco1`, `CC(/C=N/NC(=O)c1cc(-c2ccc3ccccc3c2)n[nH]1)=C\c1ccco1` is lower in inhibition: -1.64% for the first, -15.2% for the second.

Going from `CS(=O)(=O)N1CCCC(C(=O)Nc2ccccc2C(F)(F)F)C1` (centres undefined) to `CC(C)(C)C(=O)Nc1c(Br)c(C2CC2)nn1-c1ccccc1`, the inhibition rises from -3.11% to 1.83%.

Compared with `CC(C)CCN1CCN=C1N(C)C`, `CC(C)C(=O)N1CCC2(CC1)Oc1ccc(F)cc1C(=O)C21CC(c2ccccc2)=NO1` (centres undefined) is higher in inhibition: -3.1% for the first, 1.14% for the second.

First: Cc1cc(C)cc(C(=O)NC2C(=O)N3C(C(=O)O)=C(CSc4nnc(C)s4)CSC23)c1 (centres undefined)
Second: Cc1cc(C)cc(NC(=O)NCc2ccccn2)c1
The inhibition of the first is higher: 0.52% for the first, -2.47% for the second.

Going from `CN(C)c1ccc(NC(=O)CN2C3CCCC2CC(NC(=O)c2ccccc2)C3)cc1` (centres undefined) to `COc1cc(/C=C/C(=O)OCC(=O)Nc2cccc(Oc3ccccc3)c2)ccc1O`, the inhibition rises from -3.02% to 6.01%.

Compared with `COc1ccc(Nc2ncc(C(=O)N3CCN(c4ccccc4OC)CC3)c3ccccc23)cc1`, `c1ccc2c(-c3nn4nnnc4c4ccccc34)cccc2c1` is lower in inhibition: 5.14% for the first, 3.27% for the second.

Compared with `CC(/C=N/NC(=O)c1ccncc1)=C\c1ccco1`, `CC(Cc1cccs1)N(Cc1ccc(Cl)cc1)C(=O)c1ccncc1` (centres undefined) is higher in inhibition: -1.58% for the first, 0.27% for the second.

First: CC(=O)NC1=NN(C(C)=O)C(C)(c2ccc(Cl)s2)S1 (centres undefined)
Second: CCCC(=O)Nc1ccc2c(c1)nc(CCNC(=O)c1ccco1)n2C
The inhibition of the first is lower: -2.49% for the first, 3.43% for the second.

Going from `O=C(CN1CCN(Cc2ccc(F)cc2Cl)C1=O)NCc1cccs1` to `CN(C)C(=O)c1cccn(Cc2cccc(C(F)(F)F)c2)c1=O`, the inhibition falls from 2.32% to 0.5%.

First: CSCCC1NC2(C(=O)Nc3ccc(Cl)cc32)[C@@H]2C(=O)N(C3CCCC3)C(=O)[C@H]12 (some centres undefined)
Second: CCOc1ccc(N2CC(C(=O)NCCN3C(=O)S/C(=C\c4cccnc4)C3=O)CC2=O)cc1 (centres undefined)
The inhibition of the first is lower: -1.72% for the first, 0.71% for the second.

Compared with `O=[N+]([O-])c1ccc(F)cc1Oc1nc(-c2cccnc2)nc2ccccc12`, `N/C(=N\OC(=O)CCc1ccccc1)c1cccnc1` is higher in inhibition: -4.4% for the first, -0.43% for the second.

Going from `CCc1ccccc1N1CN(Cc2ccco2)CNC1=S` to `Cc1cc(C)c2c(Cn3ccnc3)cc(=O)oc2c1`, the inhibition rises from -2.75% to -0.08%.

First: O=C(NCCN1C(=O)S/C(=C\c2cccnc2)C1=O)c1cccc(OC(F)F)c1
Second: CCOc1cc(NC(=S)NCCCOC)c(OCC)cc1NC(=O)c1ccco1
The inhibition of the first is higher: 2.13% for the first, -0.81% for the second.

Going from `COc1ccc(NC(=S)SC)cc1OC` to `C/C=C/C(=O)Nc1ccc(N2CCN(c3ccc(C(F)(F)F)cn3)CC2)nc1`, the inhibition rises from 2.25% to 8.22%.

With `Cc1nc2scc(-c3cccs3)c2c(=O)n1N` the inhibition was 7.81%.
